± gives the standard deviation.

The test system of the experiment is RAW-Dual (murine macrophage reporter line). Put plainly: NF-kB reporter (SEAP) activity fold change vs agonist alone; higher = enhanced NF-kB activity. The conditions noted are these: modulator concentration 10 µM; agonist: LPS 0.1 ug/mL. In short, it runs like this: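 RAW-Dual murine macrophage reporter cells were seeded at 50 000 per well in 384-well plates and pre-incubated 1 hour at 37 °C with compound pin-transferred to 10 μM final. After 1 hour, a PRR agonist was added and cells incubated overnight. Supernatant NF-κB (SEAP, QUANTI-Blue, 620 nm absorbance) and IRF (Lucia luciferase, QUANTI-Luc, luminescence) signals were divided by the mean agonist-only control on the same plate to give fold change. Two replicate plates were averaged, with errors by propagation.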
As for `CCCCNCCCCOc1ccc(C)cc1C(C)(C)C`, the NF-kB reporter worked out at 0.167 ± 0.036. For `Brc1ccc(-c2cc(-c3ccccc3)nc(N3CCOCC3)n2)cc1` the value was 0.995 ± 0.11; for `O=C(c1ccc(Cl)cc1)c1ccc(N2CCOCC2)c([N+](=O)[O-])c1`, 1.04 ± 0.08. For `CC1CCN(c2nccnc2Oc2ccc(C(=O)N3CCN(c4ccc(F)cc4)CC3)cc2)CC1` the value was 1.1 ± 0.062; for `Oc1c2c(nc3cc(-c4ccc(Br)cc4)nn13)CCS2`, 1.04 ± 0.064; for `Cc1nn2c(=O)c(Cc3ccccc3)c(C)[nH]c2c1-c1ccccc1`, 0.878 ± 0.082. The result for `CNCCC[C@]12CC[C@H](c3ccccc31)c1ccccc12` [Prestw-346] reads 0.842 ± 0.063; that for `CC(N)c1ccc(Nc2ncc3cc(-c4ccncc4)ccc3n2)cc1.Cl.Cl.Cl` (stereo not given), 1.26 ± 0.08; that for `CCOc1ccc(S(=O)(=O)NC(C)(C)C)cc1C`, 0.852 ± 0.072. For the compound `Cc1oncc1C(=O)Nc1ccc(C(F)(F)F)cc1`, the NF-kB reporter is 1.1 ± 0.16. For `O=C(O)c1ccccc1` the value was 1.24 ± 0.38; for `CC(C)(C)C(O)/C=C/c1ccc2c(c1)OCO2` (stereo not given), 1.26 ± 0.11; for `COc1cccc(S(=O)(=O)NCc2sc(-c3ccccc3)nc2C)c1`, 1.1 ± 0.086. For `CCOC(=O)c1cc(-c2ccccc2)sc1NC(=O)C(C)(C)C` the value was 0.907 ± 0.055. For `CC(C)(O)C#Cc1ccccn1` the value was 0.93 ± 0.14; for `COc1ccc(CC(C)N2CCN(c3cccc(C)c3C)CC2)cc1OC` (stereo not given), 0.974 ± 0.074; for `C[C@]1(O)C[C@@H](c2nc(-c3ccc4ccc(-c5ccccc5)nc4c3)c3c(N)nccn32)C1`, 1.26 ± 0.1.

Consider `Cc1ccc(C2=NN3C(=N)C(=Cc4c[nH]c5ccccc45)C(=O)N=C3S2)cc1`, for which the NF-kB reporter is 1.03 ± 0.065.

Consider `CN1CCN(C2=C(Cl)C(=O)N(c3cccc(Cl)c3)C2=O)CC1`, for which the NF-kB reporter worked out at 0.914 ± 0.099. For `CC1CCc2nc(NC(=O)C3CCCN3S(C)(=O)=O)sc2C1` (stereo not given) the value was 1.03 ± 0.082.

As to `C=CCn1c(SCC(=O)NCCN2CCOCC2)nc2sc3c(c2c1=O)CCC3`, the NF-kB reporter is 1.05 ± 0.069. The result for `CC1(C)CC(NC(=O)c2cccnc2-c2nc3ccccc3s2)CC(C)(C)N1` reads 0.964 ± 0.083; that for `CC(C)(C)C(=O)NCc1cccnc1-c1cccnc1`, 1.02 ± 0.1; that for `COc1cc2c(cc1OC)C(=S)NC1(CCCC1)C2`, 0.985 ± 0.12.

Regarding `COC(=O)c1ccccc1NC(=O)CCc1ccc(Oc2cc([N+](=O)[O-])cc([N+](=O)[O-])c2)cc1`, the NF-kB reporter came out at 1.08 ± 0.079.

Consider `CC(O)(CNC(=O)NCc1ccc(F)cc1)c1ccc(-c2ccccc2)cc1` (stereo not given), for which the NF-kB reporter was found to be 1.14 ± 0.12. The result for `CCn1c2ccccc2c2cc(CNCCc3ccc(OC)cc3)ccc21` reads 0.539 ± 0.068; that for `CN(C)c1nc(CNS(C)(=O)=O)nc(N2CCCCC2)n1`, 1.08 ± 0.091; that for `O=C(NCCC(CCO)c1ccccc1)c1cccc(Br)c1` (stereo not given), 1.03 ± 0.093.

Regarding `CCn1c(C=Nn2cnnc2)nc2ccccc21`, the NF-kB reporter is 1.08 ± 0.072.

Regarding `COc1c(O)cc(O)cc1O`, the NF-kB reporter is 1.08 ± 0.057. In the case of `O=C(NN=Cc1c(O)ccc2ccccc12)c1ccncc1`, the NF-kB reporter worked out at 1.3 ± 0.086. The result for `COc1cc(C=NN2C(=O)c3cccc4cccc(c34)C2=O)cc(Br)c1OC` reads 1.12 ± 0.062. In the case of `CC(=O)OCCN(CCOC(C)=O)c1c(C)[nH]c(=O)[nH]c1=O`, the NF-kB reporter is 0.809 ± 0.079. For `CC(C)C(=O)c1c(C(C)C)nn2ccccc12` the value was 1.2 ± 0.086; for `Cn1c(=O)cc(N2CCC[C@@H](N)C2)n(Cc2cc(F)ccc2C#N)c1=O`, 1.02 ± 0.055; for `Cc1onc(-c2ccccc2)c1-c1ccc(S(N)(=O)=O)cc1`, 1.08 ± 0.4. For `CC(C)(C(=O)O)c1ccc(C(O)CCCN2CCC(C(O)(c3ccccc3)c3ccccc3)CC2)cc1.Cl` (stereo not given) the value was 1.28 ± 0.39.

Turning to `COc1cccc(N2C(=O)CN(Cc3ccccc3)C3CS(=O)(=O)CC32)c1` (stereo not given), the NF-kB reporter came out at 0.719 ± 0.057. In the case of `c1ccc(CCn2c(COc3ccccc3)nc3ccccc32)cc1`, the NF-kB reporter was found to be 0.987 ± 0.13.

(Values after the supplement of paper PMC10646978.)
